According to the supplement of paper PMC10849652:
The full data set covers some 7,900 targets. This sample favours those with a hit. About 0.6% of all pairs of compound and target were hits. Unmarked numbers belong to inactive results.

What was measured:
Test in all cases: log2 fold change, soluble protein after heating vs DMSO (PISA); higher = thermal stabilisation; K562 cells, 10 uM, 30 min; active = over 0.2 and 3.5 SD of the protein, either way, in both replicates (recomputed)
erlotinib = compound: C#Cc1cccc(Nc2ncnc3cc(OCCOC)c(OCCOC)cc23)c1 [erlotinib]
Method in brief: (§1)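 K562 cells at 2×10^6 cells/mL were treated with 10 μM compound for 30 min. Aliquots were heated for 3 min across 48°C-58°C, pooled, and extracted in PBS with 0.5% NP-40 at 4°C; soluble protein was the supernatant after 21,000xg for 90 min. Soluble protein was quantified by TMTpro 16plex LC-MS/MS with channel sums equalised, and reported as log2 fold change in thermal stability against DMSO controls, with values from duplicates.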

[1] = compound: C/C(=N\NC(=O)C1=CC(=CC=C1)S(=O)(=O)N2CCOCC2)/C3=C(C=CC(=C3)Cl)O
Method in brief: as §1

[2] = compound: C1=CC(=C(C=C1Cl)C2=NC3=NC=CN=C3C(=N2)NC4=CC=NC=C4)F
Method in brief: as §1

[3] = compound: C1=CC(=CC=C1C2=NC3=C(N2)C=C(C=C3)C(=O)N)OC4=CC=C(C=C4)Cl
Method in brief: as §1

[4] = compound: C1=CC2=C(C=CC(=C2)/C=C\3/C(=O)NC(=NCC4=CC=CS4)S3)N=C1
Method in brief: as §1

[5] = compound: C1=CC2=NC=CN=C2C=C1/C=C/3\C(=O)NC(=O)S3
Method in brief: as §1

[6] = compound: C1=CC=C(C=C1)C2=NC(=C(N2)C3=CC=NC=C3)C4=CC(=C(C=C4)Cl)O
Method in brief: as §1

[7] = compound: C1=CC=C2C(=C1)C3=NNC4=CC=CC(=C43)C2=O
Method in brief: as §1

[8] = compound: C1CCN(C1)C(=O)NC2=CC=CC(=C2)NC3=NC=C(C(=N3)NCCC4=CN=CN4)Br
Method in brief: as §1

[9] = compound: C1CN(CCC1(CC2=CC=C(C=C2)Cl)N)C3=NC=NC4=C3C=CN4
Method in brief: as §1

IRAK-1-4 Inhibitor I = compound: C1COCCN1CCN2C3=CC=CC=C3N=C2NC(=O)C4=CC(=CC=C4)[N+](=O)[O-] [IRAK-1-4 Inhibitor I]
Method in brief: as §1

ibrutinib = compound: C=CC(=O)N1CCC[C@@H](n2nc(-c3ccc(Oc4ccccc4)cc3)c3c(N)ncnc32)C1 [ibrutinib]
Method in brief: as §1

[10] = compound: CC(=O)c1cnc2ccc(-c3cc(Cl)c(O)c(Cl)c3)nc2c1N[C@H]1CC[C@H](CN(C)C)CC1
Method in brief: as §1

ralimetinib = compound: CC(C)(C)Cn1c(N)nc2ccc(-c3[nH]c(C(C)(C)C)nc3-c3ccc(F)cc3)nc21 [ralimetinib]
Method in brief: as §1

[11] = compound: CC(C)(O)CC(=O)NCCn1ccc2ncnc(Nc3ccc(Oc4cccc(C(F)(F)F)c4)c(Cl)c3)c21
Method in brief: as §1

[12] = compound: CC(C)C1=C2N=C(C=C(N2N=C1)NCC3=CC=CC=C3)NCCCCCCN
Method in brief: as §1

[13] = compound: CC(C)C[C@@H](C=O)NC(=O)[C@H](CC(C)C)NC(=O)[C@H](CC(C)C)NC(=O)OCc1ccccc1
Method in brief: as §1

pinometostat = compound: CC(C)N(C[C@H]1O[C@@H](n2cnc3c(N)ncnc32)[C@H](O)[C@@H]1O)[C@H]1C[C@@H](CCc2nc3cc(C(C)(C)C)ccc3[nH]2)C1 [pinometostat]
Method in brief: as §1

[14] = compound: CC1=C(C(CC(=O)N1)C2=CC=C(C=C2)C(F)(F)F)C(=O)NC3=C(C=C4C(=C3)C=NN4)F
Method in brief: as §1

[15] = compound: CC1=C(C2=C(C=C1)C(=O)C3=CC=CC=C3N2CCCN)C
Method in brief: as §1

Sequence of UniProt Q8IWV8 (Q8IWV8 whole entry, looked up): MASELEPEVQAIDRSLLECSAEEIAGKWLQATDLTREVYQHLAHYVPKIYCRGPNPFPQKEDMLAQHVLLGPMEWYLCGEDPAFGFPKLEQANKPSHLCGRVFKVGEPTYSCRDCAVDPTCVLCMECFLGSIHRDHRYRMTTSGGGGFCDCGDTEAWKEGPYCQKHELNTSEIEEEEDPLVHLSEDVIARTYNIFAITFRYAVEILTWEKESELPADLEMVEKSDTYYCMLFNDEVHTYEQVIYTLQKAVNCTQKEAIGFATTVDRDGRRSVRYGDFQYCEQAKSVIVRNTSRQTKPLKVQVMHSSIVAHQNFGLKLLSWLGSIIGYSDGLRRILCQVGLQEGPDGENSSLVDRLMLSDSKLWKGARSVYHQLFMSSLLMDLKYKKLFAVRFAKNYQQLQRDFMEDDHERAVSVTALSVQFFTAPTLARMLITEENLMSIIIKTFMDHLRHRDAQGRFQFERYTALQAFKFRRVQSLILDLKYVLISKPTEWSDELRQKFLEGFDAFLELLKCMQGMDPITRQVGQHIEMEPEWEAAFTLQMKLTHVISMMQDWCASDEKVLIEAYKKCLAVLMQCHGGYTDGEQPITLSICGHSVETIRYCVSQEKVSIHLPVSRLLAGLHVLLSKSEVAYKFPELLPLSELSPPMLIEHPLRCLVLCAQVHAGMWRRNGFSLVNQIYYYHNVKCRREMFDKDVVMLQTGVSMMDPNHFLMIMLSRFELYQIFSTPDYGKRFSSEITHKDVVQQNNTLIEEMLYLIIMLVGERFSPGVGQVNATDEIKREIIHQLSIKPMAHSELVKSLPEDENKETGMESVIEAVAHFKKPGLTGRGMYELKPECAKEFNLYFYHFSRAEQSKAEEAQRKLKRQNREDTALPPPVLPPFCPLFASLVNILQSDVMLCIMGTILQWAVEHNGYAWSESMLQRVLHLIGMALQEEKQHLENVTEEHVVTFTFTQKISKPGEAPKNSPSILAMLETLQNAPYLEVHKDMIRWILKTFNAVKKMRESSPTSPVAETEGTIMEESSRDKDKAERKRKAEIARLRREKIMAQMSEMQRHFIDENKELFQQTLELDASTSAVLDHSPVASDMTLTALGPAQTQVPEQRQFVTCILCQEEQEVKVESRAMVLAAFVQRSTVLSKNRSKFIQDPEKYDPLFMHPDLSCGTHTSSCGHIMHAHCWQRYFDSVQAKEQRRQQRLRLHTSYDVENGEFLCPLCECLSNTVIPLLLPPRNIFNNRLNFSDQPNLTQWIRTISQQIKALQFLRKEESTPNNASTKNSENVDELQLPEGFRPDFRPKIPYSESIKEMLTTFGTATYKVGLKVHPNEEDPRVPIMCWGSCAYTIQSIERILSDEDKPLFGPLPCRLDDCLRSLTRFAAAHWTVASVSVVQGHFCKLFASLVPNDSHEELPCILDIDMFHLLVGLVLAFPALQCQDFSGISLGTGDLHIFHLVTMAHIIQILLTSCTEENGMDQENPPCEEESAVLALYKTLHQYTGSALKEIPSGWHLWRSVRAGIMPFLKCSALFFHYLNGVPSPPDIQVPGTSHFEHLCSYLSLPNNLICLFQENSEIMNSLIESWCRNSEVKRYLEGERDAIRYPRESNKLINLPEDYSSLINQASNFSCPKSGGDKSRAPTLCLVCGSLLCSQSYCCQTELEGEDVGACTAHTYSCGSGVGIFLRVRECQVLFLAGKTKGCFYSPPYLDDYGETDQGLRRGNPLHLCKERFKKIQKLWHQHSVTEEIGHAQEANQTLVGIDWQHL
Sequence of UniProt Q8NEZ2 (Q8NEZ2 whole entry, looked up): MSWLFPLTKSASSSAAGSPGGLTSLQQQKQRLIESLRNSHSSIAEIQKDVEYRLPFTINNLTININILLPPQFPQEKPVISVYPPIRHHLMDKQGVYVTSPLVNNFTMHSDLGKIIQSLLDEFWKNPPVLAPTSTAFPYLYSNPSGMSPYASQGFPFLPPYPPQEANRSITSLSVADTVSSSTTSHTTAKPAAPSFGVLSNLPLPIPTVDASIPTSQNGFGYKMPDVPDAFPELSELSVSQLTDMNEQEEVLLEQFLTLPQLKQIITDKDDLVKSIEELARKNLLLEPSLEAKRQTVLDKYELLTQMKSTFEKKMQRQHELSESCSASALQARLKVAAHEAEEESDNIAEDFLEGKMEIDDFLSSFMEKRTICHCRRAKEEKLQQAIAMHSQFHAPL
Sequence of UniProt P12270 (P12270 whole entry, looked up): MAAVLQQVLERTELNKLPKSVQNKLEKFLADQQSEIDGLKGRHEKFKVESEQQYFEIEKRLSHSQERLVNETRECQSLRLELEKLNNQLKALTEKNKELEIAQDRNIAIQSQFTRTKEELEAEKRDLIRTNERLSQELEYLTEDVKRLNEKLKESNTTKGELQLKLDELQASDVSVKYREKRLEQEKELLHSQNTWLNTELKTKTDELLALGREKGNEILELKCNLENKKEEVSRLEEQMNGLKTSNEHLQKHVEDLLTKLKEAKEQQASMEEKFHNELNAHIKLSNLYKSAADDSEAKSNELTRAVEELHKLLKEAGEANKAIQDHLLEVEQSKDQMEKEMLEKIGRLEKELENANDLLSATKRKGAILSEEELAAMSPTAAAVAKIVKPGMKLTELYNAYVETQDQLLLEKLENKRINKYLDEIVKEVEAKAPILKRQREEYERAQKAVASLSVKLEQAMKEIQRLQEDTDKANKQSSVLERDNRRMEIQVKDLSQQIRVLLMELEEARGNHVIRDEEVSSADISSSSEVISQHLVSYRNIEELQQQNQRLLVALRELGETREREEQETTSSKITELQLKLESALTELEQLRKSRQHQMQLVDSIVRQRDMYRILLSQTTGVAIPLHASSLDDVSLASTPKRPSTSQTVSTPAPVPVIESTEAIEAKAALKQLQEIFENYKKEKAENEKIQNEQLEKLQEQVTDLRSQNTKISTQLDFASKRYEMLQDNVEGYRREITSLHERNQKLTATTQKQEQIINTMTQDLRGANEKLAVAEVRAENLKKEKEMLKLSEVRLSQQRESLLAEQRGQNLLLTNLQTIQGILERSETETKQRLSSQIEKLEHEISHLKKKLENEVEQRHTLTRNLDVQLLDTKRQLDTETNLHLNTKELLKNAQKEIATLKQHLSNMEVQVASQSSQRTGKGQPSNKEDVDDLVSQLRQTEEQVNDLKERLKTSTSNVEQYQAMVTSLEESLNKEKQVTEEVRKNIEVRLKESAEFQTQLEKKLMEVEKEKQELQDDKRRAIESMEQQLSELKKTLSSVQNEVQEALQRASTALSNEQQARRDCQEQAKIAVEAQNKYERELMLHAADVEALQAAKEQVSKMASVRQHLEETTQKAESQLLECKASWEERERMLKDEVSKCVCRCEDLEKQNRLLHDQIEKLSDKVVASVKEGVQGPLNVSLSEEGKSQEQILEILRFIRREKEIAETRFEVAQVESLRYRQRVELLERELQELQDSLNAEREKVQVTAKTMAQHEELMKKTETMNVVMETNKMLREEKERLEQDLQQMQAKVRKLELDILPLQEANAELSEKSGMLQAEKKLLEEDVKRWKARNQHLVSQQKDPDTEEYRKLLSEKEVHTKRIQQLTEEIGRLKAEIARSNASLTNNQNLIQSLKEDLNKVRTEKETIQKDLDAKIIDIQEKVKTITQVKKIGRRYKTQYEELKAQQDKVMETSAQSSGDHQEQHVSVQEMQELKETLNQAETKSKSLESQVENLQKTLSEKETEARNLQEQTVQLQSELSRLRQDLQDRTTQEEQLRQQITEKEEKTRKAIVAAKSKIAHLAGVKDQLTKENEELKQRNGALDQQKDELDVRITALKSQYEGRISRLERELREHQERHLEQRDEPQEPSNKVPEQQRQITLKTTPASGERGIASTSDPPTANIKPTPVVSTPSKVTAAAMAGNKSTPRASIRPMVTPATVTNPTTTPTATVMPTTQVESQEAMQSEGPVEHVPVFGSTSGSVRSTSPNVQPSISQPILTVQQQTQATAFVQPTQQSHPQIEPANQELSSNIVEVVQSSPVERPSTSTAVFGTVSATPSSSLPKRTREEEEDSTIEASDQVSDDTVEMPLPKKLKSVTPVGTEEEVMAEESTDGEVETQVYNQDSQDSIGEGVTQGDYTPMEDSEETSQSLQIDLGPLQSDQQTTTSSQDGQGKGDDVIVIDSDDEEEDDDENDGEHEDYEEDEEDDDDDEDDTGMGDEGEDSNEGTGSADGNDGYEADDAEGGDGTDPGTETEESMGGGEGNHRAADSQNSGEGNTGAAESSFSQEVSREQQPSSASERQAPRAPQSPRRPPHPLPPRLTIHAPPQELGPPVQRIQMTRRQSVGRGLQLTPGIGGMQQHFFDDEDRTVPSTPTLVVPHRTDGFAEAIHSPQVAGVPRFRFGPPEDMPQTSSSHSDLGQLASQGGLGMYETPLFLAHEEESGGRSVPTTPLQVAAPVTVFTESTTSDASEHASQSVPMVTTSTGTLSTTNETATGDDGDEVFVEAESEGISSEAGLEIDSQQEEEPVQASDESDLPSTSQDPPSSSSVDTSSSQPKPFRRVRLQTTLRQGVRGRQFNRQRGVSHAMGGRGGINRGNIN
Sequence of UniProt P61960 (P61960 whole entry, looked up): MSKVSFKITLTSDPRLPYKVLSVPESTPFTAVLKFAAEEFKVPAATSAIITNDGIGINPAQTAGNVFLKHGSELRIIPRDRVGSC

Target | log2 fold change (erlotinib) | log2 fold change [1] | log2 fold change [2] | log2 fold change [3] | log2 fold change [4] | log2 fold change [5] | log2 fold change [6] | log2 fold change [7] | log2 fold change [8] | log2 fold change [9] | log2 fold change (IRAK-1-4 Inhibitor I) | log2 fold change (ibrutinib) | log2 fold change [10] | log2 fold change (ralimetinib) | log2 fold change [11] | log2 fold change [12] | log2 fold change [13] | log2 fold change (pinometostat) | log2 fold change [14] | log2 fold change [15]
TPR (UniProt P12270) | -0.113 | 0.023 | -0.001 | -0.011 | -0.098 | 0.174 | -0.104 | -0.118 | 0 | -0.142 | 0.03 | -0.048 | 0.247 | 0.058 | 0.121 | 0.091 | 0.024 | -0.001 | -0.045 | -0.122
UFM1 (UniProt P61960) | 0.026 | 0.072 | 0.093 | 0.064 | -0.015 | -0.002 | 0.12 | 0.172 | -0.297 | 0.088 | 0.219 | 0.026 | 0.003 | 0 | -0.117 | 0.06 | 0.055 | 0.013 | -0.057 | 0.133
VPS37A (UniProt Q8NEZ2) | 0.127 | 0.113 | -0.042 | -0.097 | -0.054 | 0.059 | 0.098 | 0.044 | 0.036 | 0.008 | 0.045 | -0.011 | -0.07 | 0.053 | -0.025 | -0.143 | 0.094 | 0.045 | -0.047 | -0.066
UBR2 (UniProt Q8IWV8) | 0.019 | 0.067 | -0.108 | 0.051 | 0.045 | 0.046 | -0.08 | -0.189 | 0.016 | 0.018 | 0.002 | -0.102 | -0.11 | 0.029 | -0.086 | -0.058 | 0.351 (active) | 0.137 | -0.01 | 0.076
